Experimental data: PubChem BioAssay (NCATS)
Results filed as inconclusive are left out. Activity calls are given as the source filed them. Unless noted, calls come from the whole dose curve; as a rule, active = well fitted curve in the direction sought with a large enough effect; inconclusive = small, poorly fitted or top-dose-only effect, or another doubt; inactive = no such curve, though single readings can be large; an effect the other way counts as inactive or inconclusive.

Legend:
[1] = molecular target: Cytochrome P450 1A2 (Homo sapiens) (UniProt P05177); experiment: p450-cyp1a2 (AID 410; calls by dose curve;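 note: -100% = full effect of reference inhibitor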)
Procedure, shortened: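 Luminescent readout of luciferin formed from Luciferin-ME by human CYP1A2; data normalized against complete inhibition by 57 uM furafylline. Enzyme 20nM, substrate 100uM at Km, 100mM KPO4 buffer, 60 min reaction at room temperature.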

[2] = NFAT Signaling Pathway (AID 444; active = well fitted curve in either direction with a large enough effect, not every such curve was filed as active;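 note: carbachol stimulus at about its EC50 of 1 µM final; % is set by controls: 0 for no effect and ±100 for the full control effect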); conditions: Jurkat NFAT-bla M1, carbachol, beta-lactamase ratio, 5 h; at 7.69 µM (top of the series) unless noted
Procedure, shortened: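 Jurkat cells with NFAT-driven β-lactamase reporter and co-expressed M1 receptor, stimulated with carbachol (final 1 uM, ~EC50), compound titration, 5 h at 37 °C. CCF4 loaded 1 h at RT; 460/530 nm ratio gave %activity and AC50.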

[3] = molecular target: Glucocorticoid receptor (Homo sapiens) (UniProt P04150); experiment: GR-EFC Redistribution (AID 451; calls by dose curve; note: potency is the fitted concentration of half-maximal effect); conditions: CHO-K1 GR-EFC translocation, beta-gal luminescence, 2 h
Procedure, shortened: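 CHO-K1 cells expressing nuclear EA and GR-ED fragments of b-gal; compounds titrated up to 46 uM final, 2 h at 37 C. GR nuclear translocation read as complemented b-gal luminescence after 1 h RT detection.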

[4] = molecular target: Mitogen-activated protein kinase 10 (Mus musculus) (UniProt Q61831); experiment: JNK3 AlphaScreen Assay (AID 530; active = well fitted curve in either direction with a large enough effect, not every such curve was filed as active;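 note: kinase came from lysate of stimulated human HepG2 cells; signal reports phosphorylation of biotinylated GST-cJun 1-79 at Ser73 with 10 µM ATP; % is set by controls: 0 for no effect and ±100 for the full control effect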)
Procedure, shortened: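 Pre-activated (IL-1β/TNFα) JNK3 in HepG2 lysates phosphorylates biotin-GST-cJun(1-79), 10 uM ATP; anti-phospho-cJun(Ser73) AlphaScreen read at room temperature, pH 7.6 Tris buffer. Compounds pre-incubated 15 min as titrations.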

[5] = molecular target: 3',5'-cyclic-AMP phosphodiesterase 4B (Homo sapiens) (UniProt Q07343); experiment: qHTS Assay for Inhibitors of PDE-IV (AID 607; active = well fitted activation curve with a large enough effect in the main read-out, with a control signal flat, not every such curve was filed as active; note: % of control where 0% means no effect)
Procedure, shortened: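 ACTOne HEK293 cells carry a modified cAMP-gated CNG channel and express endogenous PDE4; plated 1000 cells/well, compounds up to 22.9 uM final. Membrane-potential dye fluorescence (ex 535/em 590) was read; parental cells received 10 uM forskolin + 100 uM RO 20-1724.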

[6] = molecular target: Guanine nucleotide-binding protein G(i) subunit alpha-1 (Homo sapiens) (UniProt P63096); experiment: qHTS Assay for Inhibitors of RGS12 GoLoco Motif Activity (Green Fluorophore) (AID 879);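 note: 0% = labeled peptide with Gαi1 and full inhibition = labeled peptide alone without protein; negative values mean loss of peptide binding seen as reduced polarization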
Procedure, shortened: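 Fluorescence polarization assay: 50 nM Gαi1 with 10 nM FITC-labeled RGS12 GoLoco peptide in 10 mM Tris pH 7.5, 150 mM NaCl, 0.1 mM GDP, 0.05% NP40, 10 min at room temperature with compound.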

[7] = molecular target: Cytochrome P450 3A4 (Homo sapiens) (UniProt P08684); experiment: qHTS Assay for Activators of Cytochrome P450 3A4 (AID 885); note: nearly all actives have a fitted effect of over 65% in size
Procedure, shortened: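 20nM CYP3A4 + 25uM Luciferin-PPXE (=KM), 200mM KPO4; cpd 10 min RT; NADPH regen, 60 min RT; stop w/ detection buffer, 20 min; luminescence. Normalized to 57 uM ketoconazole.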

[8] = molecular target: Cytochrome P450 2D6 (Homo sapiens) (UniProt P10635); experiment: qHTS Assay for Inhibitors and Substrates of Cytochrome P450 2D6 (AID 891); note: potency is the fitted concentration of half-maximal effect; nearly all actives have a fitted effect of over 60% in size
Procedure, shortened: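 Human CYP2D6 (5 nM) with 30 uM Luciferin-ME EGE (at Km) in 100 mM KPO4, compound preincubated 10 min, then NADPH regeneration system for 60 min at room temperature. Luciferin read by luminescence; normalized to 1.43 uM quinidine.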

[9] = qHTS Assay for Identification of Small Molecule Antagonists for Thrombopoietin (TPO) Signaling Pathway (AID 918); conditions: TPO-dependent cell signaling reporter, antagonist mode; note: potency is the fitted concentration of half-maximal effect; nearly all actives have a fitted effect of over 60% in size
Procedure, shortened: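 Ba/F3 (murine, hTPO-R, GPIIb-luc reporter); overnight IL-3 withdrawal; cpd + TPO 26 pM final (EC50); 24 h 37 C/5% CO2; Steadylite luminescence after 10 min RT.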

[10] = molecular target: Muscarinic acetylcholine receptor M1 (Rattus norvegicus) (UniProt P08482); experiment: qHTS Assay for Antagonists of Acetylcholine Muscarinic M1 Receptor: Measurement of IP-One Response (AID 944); note: potency is the fitted concentration of half-maximal effect; nearly all actives have a fitted effect of over 75% in size
Procedure, shortened: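 M1-CHO (rat), 2000 cells/well, overnight recovery; cpd 10 min; carbachol EC80 (200 nM), 30 min, HEPES buffer + 50 mM LiCl pH 7.4; IP-One HTRF, Ex 337, Em 620/665 nm.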

[11] = molecular target: Pyruvate kinase (Leishmania mexicana) (UniProt Q27686); experiment: qHTS Validation Assay for Inhibitors of Leishmania Mexicana Pyruvate Kinase (AID 945);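 note: 0% = DMSO only neutral control wells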
Procedure, shortened: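 An endpoint luciferase assay: 0.2 nM LmPYK E451W turns over 0.5 mM PEP with 0.1 mM ADP for 1 h at room temperature, pH 7.2, before PKLight addition. Values are normalized to DMSO-only wells.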

[12] = molecular target: Pyruvate kinase PKM (Homo sapiens) (UniProt P14618); experiment: qHTS Assay for Activators of Human Muscle Pyruvate Kinase (AID 954; active = well fitted curve in the direction sought with a large enough effect, not every such curve was filed as active;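 note: 0% = uninhibited enzyme and -100% = no enzyme or full thiadiazolimine inhibition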)
Procedure, shortened: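 Luminescence from a luciferase ATP-detection/stop reagent reported PKM2 activity. Reactions contained 0.1 nM purified human enzyme, 0.5 mM PEP, 0.1 mM ADP and 7 mM MgCl2 at pH 7.2, run 1 h at RT.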

[13] = molecular target: Alpha-galactosidase A (Homo sapiens) (UniProt P06280); experiment: Counterscreen for Glucocerebrosidase Inhibitors: qHTS Assay for Human alpha-Galactosidase at pH 4.5 (AID 992); note: 0% is about no effect
Procedure, shortened: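 Enzyme at 2 nM final was combined with compound (0.7 nM to 77 uM) and 80 uM 4-methylumbelliferyl alpha-D-galactopyranoside in 50 mM citric acid, 0.005% Tween-20, pH 4.5. After 20 min at room temperature, fluorescence was read (Ex 365/Em 440 nm); AC50 came from Hill fits.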

[14] = molecular target: alpha-glucosidase (Oryza sativa, rice) (UniProt Q653V4); experiment: Counterscreen for Glucocerebrosidase Inhibitors: qHTS Assay for Rice alpha-Glucosidase at pH 5.0 (AID 997);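 note: 0% = full activity with enzyme and -100% = basal without enzyme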
Procedure, shortened: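 Rice alpha-glucosidase (4 nM final) with 400 uM 4-methylumbelliferyl-alpha-D-glucopyranoside in citrate buffer pH 5.0, 20 min at room temperature, stopped at pH 10; fluorescence 365/440 nm, compounds 0.7 nM–77 uM, AC50 from Hill fits.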

[15] = Counterscreen for APE1 Inhibitors: Fluorescent Dye Displacement Validation Assay (AID 1707);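 note: plate controls were ThO with dsDNA and no compound for no effect and ThO without dsDNA for full effect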
Procedure, shortened: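 Thiazole Orange displacement from dsDNA: 250 nM ThO with 50 nM TAMRA-labelled abasic-site (tetrahydrofuran) duplex in 50 mM Tris-HCl pH7.5, 50mM NaCl, 2 mM MgCl2, 0.01% Tween-20. Loss of endpoint fluorescence (ex 480 nm, em 540 nm) flags DNA binders.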

[16] = qHTS for differential inhibitors of proliferation of Plasmodium falciparum line 7G8 (AID 1815);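 note: potency is the fitted concentration of half-maximal effect; parasite growth measured after three days of incubation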
[17] = qHTS for differential inhibitors of proliferation of Plasmodium falciparum line GB4 (AID 1816); conditions: Potency: Plasmodium falciparum GB4 proliferation inhibition;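 note: potency is the fitted concentration of half-maximal effect; parasite growth measured after 72 h incubation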
[18] = qHTS for differential inhibitors of proliferation of Plasmodium falciparum line 3D7 (AID 1876); note: potency is the fitted concentration of half-maximal effect
[19] = qHTS for differential inhibitors of proliferation of Plasmodium falciparum line D10 (AID 1877);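 note: potency is the fitted concentration of half-maximal effect; parasites grown with compound for 72 h before DNA staining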
[20] = qHTS for differential inhibitors of proliferation of Plasmodium falciparum line Dd2 (AID 1882); conditions: Potency: Plasmodium falciparum Dd2 proliferation inhibition; note: potency is the fitted concentration of half-maximal effect; nearly all actives have a fitted effect of over 65% in size
Procedure, shortened: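 Dd2-infected erythrocytes (0.3% parasitemia, 2.5% hematocrit final) incubated with compound 72 h at 37 C, 5% CO2; lysed with saponin/Triton buffer containing SYBR Green I, incubated overnight in the dark, then read by fluorescence (485/535 nm). Normalized to 0.29 uM artemisinin and DMSO.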

[21] = qHTS for differential inhibitors of proliferation of Plasmodium falciparum line W2 (AID 1883); conditions: Potency: Plasmodium falciparum W2 proliferation inhibition;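 note: potency is the fitted concentration of half-maximal effect; parasites grown with compound for 72 h before lysis and staining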
[22] = qHTS for differential inhibitors of proliferation of Plasmodium falciparum line HB3 (AID 1886); conditions: Potency: Plasmodium falciparum HB3 proliferation inhibition;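 note: potency is the fitted concentration of half-maximal effect; parasites grown with compound for 72 h before SYBR Green readout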
[23] = Quantitative high throughput screen for delayed death inhibitors of the malarial parasite plastid, 48 hour incubation (AID 488752); note: potency is the fitted concentration of half-maximal effect; nearly all actives have a fitted effect of over 65% in size
Procedure, shortened: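 Readout is firefly luciferase luminescence from a reporter integrated into the parasite genome, with lower signal taken as inhibited growth. Infected red cells (0.1% parasitemia, 2% hematocrit final) are cultured with compound for one 48 h cycle at 37 C.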

[24] = molecular target: M-phase phosphoprotein 8 (Homo sapiens) (UniProt Q99549); experiment: qHTS Validation Assay for Inhibitors for MPP8 Chromodomain Interactions with Methylated Histone Tails (AID 488949); note: potency is the fitted concentration of half-maximal effect; nearly all actives have a fitted effect of over 55% in size
Procedure, shortened: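 MPP8 (50 nM) was preincubated with biotinylated H3(1-18)K9me3 peptide (50 nM) in PBS pH 7.4, 0.01% Tween-20 for 30 min at room temperature, then with compounds for 30 min; binding was detected by AlphaScreen.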

[25] = molecular target: Transient receptor potential cation channel subfamily V member 1 (Homo sapiens) (UniProt Q8NER1); experiment: HTS Assay for Compounds that Act as Enhancers of the Vanilloid Receptor 1 (AID 488979); note: 0% is about no effect
Procedure, shortened: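 TRPV1 cells loaded with Fluo-8 calcium dye; compound added and Ca2+ signal (ex 480/em 520 nm) followed 3 min, then capsaicin at EC20 added and read 2 more min to detect enhancement.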

[26] = molecular target: Thyrotropin receptor (Homo sapiens) (UniProt P16473); experiment: qHTS Assay for Antagonists of the Thyroid Stimulating Hormone Receptor (AID 488980); note: 0% is about no effect
Procedure, shortened: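 HEK293 cells transfected with human TSHR, suspended in HEPES-buffered HBSS with 70 uM RO 20-1724, were treated with compounds plus TSH at EC80 (4 nM final). cAMP was measured by competitive HTRF (cryptate anti-cAMP antibody, cAMP-d2 acceptor).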

[27] = molecular target: Thyrotropin-releasing hormone receptor (Homo sapiens) (UniProt P34981); experiment: qHTS for Small Molecule Agonists and Allosteric Enhancers of Human TRH Receptor: Validation Screen for Agonists (AID 493127;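 active = calcium activation more than 3 SD above the typical response in the agonist read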;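 note: intracellular calcium rise by fluo-8 fluorescence before TRH EC20 addition; 0% is about no effect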); conditions: TRH receptor agonist cell assay; at 2 µM; stronger effect = higher value
Procedure, shortened: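 Cells 2000/well, 10% FCS, 18 h 33.5C/5% CO2 → fluo-8 Ca dye, RT 30 min–1.5 h → FDSS baseline 10 × 1 s → compound added → 230 cycles (1 s/cycle) agonist mode. TRH controls.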

[28] = molecular target: Galactokinase (Homo sapiens) (UniProt P51570); experiment: qHTS Validation Assay for Inhibitors of Human Galactokinase (GALK) (AID 493189); note: 0% is about no effect
Procedure, shortened: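 GALK (5 nM) with 35 uM ATP and 100 uM galactose in HEPES pH8.0, MgCl2, NaCl, DTT, BSA; 1 h at room temperature. Residual ATP read by Kinase-Glo Plus luminescence after 10 min.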

[29] = molecular target: Voltage-gated inwardly rectifying potassium channel KCNH2 (Homo sapiens) (UniProt Q12809); experiment: qHTS Assay for Small Molecule Inhibitors of the Human hERG Channel Activity (AID 588834);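 note: potency is the fitted concentration of half-maximal effect; lower thallium flux fluorescence means stronger hERG block; nearly all actives have a fitted effect of over 50% in size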
Procedure, shortened: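 U2OS cells transduced with hERG via BacMam (MOI ~100), plated 2000/well, loaded with FluxOR thallium dye, compound ~10 min, then stimulation buffer; fluorescence decrease read kinetically; AC50 from Hill fits.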

[30] = molecular target: Rap guanine nucleotide exchange factor 3 (Homo sapiens) (UniProt O95398); experiment: Counterscreen qHTS for antagonist of cAMP-regulated guanine nucleotide exchange factor 3 (EPAC1) (AID 1645888);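 note: fluorescence loss as bound BODIPY-GDP is released from Rap1B; % of control where 0% means no effect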
Procedure, shortened: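 Rap1B–BODIPY-GDP (250 nM) with 50 uM GDP; compounds pin-transferred to 9.74 nM–152 uM final (activator) or from 7.32 nM upwards (inhibitor). Fluorescence Ex/Em 480/540 nm read at 5 and 30 min, then after adding cAMP or buffer, at room temperature.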

Sequence of Rap guanine nucleotide exchange factor 3 (Homo sapiens) (O95398 whole entry, looked up): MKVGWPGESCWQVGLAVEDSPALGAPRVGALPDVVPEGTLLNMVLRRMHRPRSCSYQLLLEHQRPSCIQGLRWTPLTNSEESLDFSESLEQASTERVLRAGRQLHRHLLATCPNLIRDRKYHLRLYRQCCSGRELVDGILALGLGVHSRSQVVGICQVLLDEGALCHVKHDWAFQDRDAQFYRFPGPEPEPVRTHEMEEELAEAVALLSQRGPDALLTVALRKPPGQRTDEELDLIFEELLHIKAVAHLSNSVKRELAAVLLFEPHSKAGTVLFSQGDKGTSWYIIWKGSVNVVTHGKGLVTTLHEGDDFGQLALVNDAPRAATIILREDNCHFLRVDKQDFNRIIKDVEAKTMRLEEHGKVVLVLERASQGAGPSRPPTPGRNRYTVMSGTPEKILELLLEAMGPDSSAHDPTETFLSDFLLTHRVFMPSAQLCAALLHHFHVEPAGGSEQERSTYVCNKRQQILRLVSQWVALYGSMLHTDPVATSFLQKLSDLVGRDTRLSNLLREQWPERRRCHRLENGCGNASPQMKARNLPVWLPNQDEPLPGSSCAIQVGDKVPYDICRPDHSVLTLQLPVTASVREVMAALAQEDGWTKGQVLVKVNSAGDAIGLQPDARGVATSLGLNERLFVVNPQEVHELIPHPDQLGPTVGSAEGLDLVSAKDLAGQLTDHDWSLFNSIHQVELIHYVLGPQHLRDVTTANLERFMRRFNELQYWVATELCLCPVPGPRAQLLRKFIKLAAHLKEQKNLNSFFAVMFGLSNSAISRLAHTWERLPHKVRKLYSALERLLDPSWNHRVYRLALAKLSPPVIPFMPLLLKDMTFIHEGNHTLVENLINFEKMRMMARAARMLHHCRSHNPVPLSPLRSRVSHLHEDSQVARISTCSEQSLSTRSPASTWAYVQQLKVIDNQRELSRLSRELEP
Sequence of Glucocorticoid receptor (Homo sapiens) (P04150 whole entry, looked up, the tested form may be a part): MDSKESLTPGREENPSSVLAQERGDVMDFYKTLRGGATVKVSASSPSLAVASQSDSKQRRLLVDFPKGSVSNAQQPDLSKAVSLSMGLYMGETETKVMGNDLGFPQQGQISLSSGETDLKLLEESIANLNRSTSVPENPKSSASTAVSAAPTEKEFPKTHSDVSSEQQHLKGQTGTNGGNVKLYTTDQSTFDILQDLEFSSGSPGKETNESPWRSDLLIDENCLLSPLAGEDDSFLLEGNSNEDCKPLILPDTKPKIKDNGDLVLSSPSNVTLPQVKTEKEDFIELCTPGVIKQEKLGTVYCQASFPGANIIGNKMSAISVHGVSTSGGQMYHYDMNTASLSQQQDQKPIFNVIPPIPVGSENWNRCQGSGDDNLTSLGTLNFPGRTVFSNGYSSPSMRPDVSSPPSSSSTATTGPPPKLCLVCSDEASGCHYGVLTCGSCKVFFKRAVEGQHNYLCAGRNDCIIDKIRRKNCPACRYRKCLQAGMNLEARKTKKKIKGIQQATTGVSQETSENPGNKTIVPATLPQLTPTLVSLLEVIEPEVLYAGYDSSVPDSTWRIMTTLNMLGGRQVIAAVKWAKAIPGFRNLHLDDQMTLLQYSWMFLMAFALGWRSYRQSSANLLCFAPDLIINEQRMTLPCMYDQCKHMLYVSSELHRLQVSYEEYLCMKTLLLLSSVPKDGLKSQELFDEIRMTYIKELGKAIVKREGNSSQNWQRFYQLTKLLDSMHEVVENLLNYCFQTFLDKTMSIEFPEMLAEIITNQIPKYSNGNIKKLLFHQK
Sequence of Alpha-galactosidase A (Homo sapiens) (P06280 whole entry, looked up): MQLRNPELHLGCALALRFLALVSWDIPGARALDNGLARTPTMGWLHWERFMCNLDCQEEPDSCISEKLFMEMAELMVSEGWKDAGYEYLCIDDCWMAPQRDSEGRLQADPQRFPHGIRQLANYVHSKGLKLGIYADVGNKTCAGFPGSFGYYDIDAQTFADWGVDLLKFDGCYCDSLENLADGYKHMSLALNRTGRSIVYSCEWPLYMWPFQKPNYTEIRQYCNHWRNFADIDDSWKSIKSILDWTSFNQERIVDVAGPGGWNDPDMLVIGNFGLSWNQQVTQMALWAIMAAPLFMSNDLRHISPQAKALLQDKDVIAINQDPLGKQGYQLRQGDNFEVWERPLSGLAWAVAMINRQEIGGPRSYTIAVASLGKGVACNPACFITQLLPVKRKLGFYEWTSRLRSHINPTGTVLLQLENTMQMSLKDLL
Sequence of Transient receptor potential cation channel subfamily V member 1 (Homo sapiens) (Q8NER1 whole entry, looked up): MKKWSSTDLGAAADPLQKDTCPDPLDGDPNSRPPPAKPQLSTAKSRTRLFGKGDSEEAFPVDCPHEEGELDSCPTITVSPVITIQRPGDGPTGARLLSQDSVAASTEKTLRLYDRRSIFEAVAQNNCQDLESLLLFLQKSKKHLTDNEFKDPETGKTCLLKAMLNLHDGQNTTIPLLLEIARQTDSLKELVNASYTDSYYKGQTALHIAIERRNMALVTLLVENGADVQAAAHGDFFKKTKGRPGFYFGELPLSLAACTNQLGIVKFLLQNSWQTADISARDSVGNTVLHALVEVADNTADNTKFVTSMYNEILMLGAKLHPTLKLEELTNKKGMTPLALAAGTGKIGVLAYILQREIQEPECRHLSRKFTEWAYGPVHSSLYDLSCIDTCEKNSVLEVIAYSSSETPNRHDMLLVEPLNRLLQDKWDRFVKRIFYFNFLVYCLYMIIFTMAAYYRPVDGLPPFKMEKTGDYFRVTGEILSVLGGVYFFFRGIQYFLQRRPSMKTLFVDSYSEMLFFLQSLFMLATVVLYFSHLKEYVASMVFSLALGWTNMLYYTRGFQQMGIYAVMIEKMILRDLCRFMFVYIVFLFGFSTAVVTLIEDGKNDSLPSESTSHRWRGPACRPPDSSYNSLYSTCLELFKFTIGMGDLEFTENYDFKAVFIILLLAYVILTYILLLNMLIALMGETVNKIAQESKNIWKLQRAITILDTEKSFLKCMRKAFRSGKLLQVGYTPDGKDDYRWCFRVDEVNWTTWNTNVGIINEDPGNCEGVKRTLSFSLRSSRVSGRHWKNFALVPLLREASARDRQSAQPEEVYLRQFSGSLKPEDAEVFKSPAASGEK
Sequence of 3',5'-cyclic-AMP phosphodiesterase 4B (Homo sapiens) (Q07343 whole entry, looked up): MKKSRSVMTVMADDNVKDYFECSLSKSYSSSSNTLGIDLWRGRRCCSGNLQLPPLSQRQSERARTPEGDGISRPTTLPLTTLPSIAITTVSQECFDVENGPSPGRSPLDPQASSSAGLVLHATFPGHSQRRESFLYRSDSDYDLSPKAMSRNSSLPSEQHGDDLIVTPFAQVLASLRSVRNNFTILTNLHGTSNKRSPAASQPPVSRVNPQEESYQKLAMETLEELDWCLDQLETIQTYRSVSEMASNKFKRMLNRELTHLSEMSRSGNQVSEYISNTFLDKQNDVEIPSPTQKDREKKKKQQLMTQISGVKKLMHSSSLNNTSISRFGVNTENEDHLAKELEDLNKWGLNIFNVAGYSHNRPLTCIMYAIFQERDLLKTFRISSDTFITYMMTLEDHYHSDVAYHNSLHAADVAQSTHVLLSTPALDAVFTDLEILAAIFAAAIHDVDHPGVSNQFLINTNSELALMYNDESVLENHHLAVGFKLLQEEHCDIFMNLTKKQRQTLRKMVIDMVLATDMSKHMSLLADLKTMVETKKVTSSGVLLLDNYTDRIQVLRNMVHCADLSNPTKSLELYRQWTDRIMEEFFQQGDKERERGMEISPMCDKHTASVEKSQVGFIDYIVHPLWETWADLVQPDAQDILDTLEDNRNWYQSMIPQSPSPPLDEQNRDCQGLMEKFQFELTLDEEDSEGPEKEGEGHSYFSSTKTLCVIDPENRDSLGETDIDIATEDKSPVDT
Sequence of Pyruvate kinase PKM (Homo sapiens) (P14618 whole entry, looked up): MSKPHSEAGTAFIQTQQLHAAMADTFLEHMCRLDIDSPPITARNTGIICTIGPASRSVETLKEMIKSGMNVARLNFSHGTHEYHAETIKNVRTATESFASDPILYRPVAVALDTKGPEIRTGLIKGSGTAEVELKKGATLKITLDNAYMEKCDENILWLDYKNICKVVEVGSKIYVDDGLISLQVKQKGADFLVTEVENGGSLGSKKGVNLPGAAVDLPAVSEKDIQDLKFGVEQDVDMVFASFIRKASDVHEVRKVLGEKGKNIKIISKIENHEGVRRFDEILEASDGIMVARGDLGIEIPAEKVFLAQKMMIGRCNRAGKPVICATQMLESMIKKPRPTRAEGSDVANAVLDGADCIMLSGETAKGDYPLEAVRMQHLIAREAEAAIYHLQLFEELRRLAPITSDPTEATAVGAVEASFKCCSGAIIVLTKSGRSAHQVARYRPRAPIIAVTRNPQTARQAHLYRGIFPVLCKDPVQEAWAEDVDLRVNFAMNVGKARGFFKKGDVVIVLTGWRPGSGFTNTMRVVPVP
Sequence of Thyrotropin-releasing hormone receptor (Homo sapiens) (P34981 whole entry, looked up): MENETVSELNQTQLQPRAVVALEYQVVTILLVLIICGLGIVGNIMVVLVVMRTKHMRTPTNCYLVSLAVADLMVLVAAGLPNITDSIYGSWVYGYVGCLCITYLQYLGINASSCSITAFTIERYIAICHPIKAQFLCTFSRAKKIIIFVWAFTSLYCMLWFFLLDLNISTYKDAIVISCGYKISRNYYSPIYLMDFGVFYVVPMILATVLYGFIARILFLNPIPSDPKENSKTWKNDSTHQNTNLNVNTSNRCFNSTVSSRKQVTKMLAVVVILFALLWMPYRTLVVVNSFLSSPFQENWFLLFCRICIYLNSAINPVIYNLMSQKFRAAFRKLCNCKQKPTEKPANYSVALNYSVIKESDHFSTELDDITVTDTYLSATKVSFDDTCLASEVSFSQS
Sequence of Guanine nucleotide-binding protein G(i) subunit alpha-1 (Homo sapiens) (P63096 whole entry, looked up): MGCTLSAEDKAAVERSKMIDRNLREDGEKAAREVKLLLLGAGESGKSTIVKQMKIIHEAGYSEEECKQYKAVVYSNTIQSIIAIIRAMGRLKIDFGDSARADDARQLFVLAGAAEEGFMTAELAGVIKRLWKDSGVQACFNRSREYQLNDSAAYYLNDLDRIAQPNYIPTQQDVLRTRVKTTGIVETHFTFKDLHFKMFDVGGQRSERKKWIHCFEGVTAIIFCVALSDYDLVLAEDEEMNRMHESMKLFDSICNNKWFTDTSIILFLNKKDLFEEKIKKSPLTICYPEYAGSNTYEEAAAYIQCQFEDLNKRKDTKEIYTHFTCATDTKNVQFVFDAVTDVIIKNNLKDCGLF

Cc1cc(N)c2ccccc2[n+]1CCCCCCCCCCCCCC[n+]1c(C)cc(N)c2ccccc21
inactive: Potency [1] | Potency [3] > 46000 nM | Potency [4] | Potency [5] | Potency [6] | outcome [7] | outcome [11] | outcome [12] | outcome [13] | outcome [14] | outcome [15] | outcome [25] | outcome [26] | activation [27] -0.125% | outcome [28]
active: activity change, negative = inhibition [2] -82.1% [at 38 µM] | Potency [8] 7940 nM | Potency [9] 2510 nM | Potency [10] 3980 nM | Potency [16] 316 nM | Potency [17] 316 nM | Potency [18] 126 nM | Potency [19] 316 nM | Potency [20] 355 nM | Potency [21] 141 nM | Potency [22] 316 nM | Potency [23] 1470 nM | Potency [24] 39800 nM | Potency [29] 7080 nM

CCOC(=O)C1CN(S(=O)(=O)c2ccc(C)cc2)c2ccccc2O1 (stereo unspecified)
inactive: Potency [30]

OC[C@@H]1[C@@H](c2ccccc2)C(c2ccccc2)=NN1c1ccccc1
inactive: Potency [30]
